CYP2C9 activ – activators of human CYP2C9 | recombinant CYP2C9, luciferin-H conversion, luminescence; hits give high values; factor 1 = untreated enzyme, 0 = blocked | activation factor at 5 µM | hit rate 1.4% among 96,000;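 active = activation factor of 2 or more for CYP2C9 at a 5 µM dose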
CYP2C9 inh – human CYP2C9 inhibition. P11712. CYP2C9 Supersomes, luciferin-H conversion, luminescence. inhibition, % at 5 µM. hit rate 20% among 96,000. AID 777;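 active = blocking of liver enzyme CYP2C9 beyond about 50% at 5 µM, limit read from the data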
CYP2C19 inhib – inhibitors of human CYP2C19; P33261; CYP2C19 Supersomes, luciferin-H EGE luminescence, 30 min; inhibition, % at 5 µM; hit rate 21% among 96,000;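 active = CYP2C19 inhibition above a set limit at 5 µM in the primary screen, cut at about 50% in these data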
Target sequence (P33261 whole entry, looked up): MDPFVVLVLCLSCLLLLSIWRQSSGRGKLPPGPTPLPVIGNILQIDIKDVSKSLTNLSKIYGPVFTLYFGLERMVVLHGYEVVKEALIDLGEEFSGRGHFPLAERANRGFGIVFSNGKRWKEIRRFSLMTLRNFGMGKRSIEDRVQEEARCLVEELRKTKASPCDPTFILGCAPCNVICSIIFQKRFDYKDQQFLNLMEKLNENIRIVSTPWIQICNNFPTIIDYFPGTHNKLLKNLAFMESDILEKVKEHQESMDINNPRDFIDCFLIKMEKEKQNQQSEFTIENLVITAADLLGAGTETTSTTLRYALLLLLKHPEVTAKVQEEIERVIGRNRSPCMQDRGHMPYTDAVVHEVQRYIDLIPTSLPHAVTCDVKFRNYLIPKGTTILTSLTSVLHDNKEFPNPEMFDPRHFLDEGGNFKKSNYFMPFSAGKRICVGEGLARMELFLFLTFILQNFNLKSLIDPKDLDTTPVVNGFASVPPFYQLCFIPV
CYP2C19 activ – activators of human cytochrome P450 2C19. P33261. activation factor at 5 µM. AID 1025. recombinant CYP2C19, luciferin-H EGE luminescence; hits give high values; 0 = fully inhibited enzyme, 1 = untreated enzyme. 96,000 tested, under 10 active;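 active = activation factor of at least 2 at 5 µM in the primary screen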
PLAP activator – activates human placental alkaline phosphatase | P05187 | purified PLAP enzyme, luminescent substrate read-out; hits give high values | activation fold at 20 µM | hit rate 1.2% among 96,000; in the data active = activation fold above about 2
Numbers stand for hits; - = inactive; . = no result given. Only some compounds are listed: those with a hit (about 31% of all), similar ones and a draw of the others.

SMILES	CYP2C9 activ	CYP2C9 inh	CYP2C19 inhib	CYP2C19 activ	PLAP activator
Cc1cc(Cl)ccc1NC(=O)CSc1nnc(-c2ccncc2)n1Cc1ccco1	-	90	86	-	-
Cc1ccc2nc3sc(C(=O)N4CCCc5ccccc54)c(N)c3cc2c1	-	92	87	-	-
Cc1ccccc1N1C(=O)C(Cl)=C(N2CCN(c3ccccc3)CC2)C1=O	-	-	-	-	-
CCCCCCN1N=C(C)C(C(=O)c2ccc(Cl)cc2)C1=O (configuration not stated)	-	60	-	-	-
O=C(Nc1ccccc1)N1C(=O)C2(OCCO2)c2ccccc21	-	-	-	-	-
Cc1ccc(NC(=O)Nc2ncccc2C)cc1	-	-	-	-	-
O=C(c1cccc(F)c1)N1CCc2ccccc2C1	-	-	69.8	-	-
O=C1NC(c2ccccc2)=C(c2nc3ccccc3s2)C(c2ccc(F)cc2)N1 (configuration not stated)	-	50	55	-	-
CN(C)c1ccc(-c2nn3c(C4CCCCC4)nnc3s2)cc1	-	55	52	-	-
O=C(NCc1cccnc1)C1CC(=O)N(CCc2ccccc2)C1 (configuration not stated)	-	-	80	-	-
CCN(CC)c1ccc(-n2c(C)c(C(C)=O)c(C(C)=O)c2C)cc1	-	80	67	-	-
CC(C)(Oc1ccc(Cl)cc1)C(=O)OCC(=O)Nc1ncc(Cl)cc1Cl	-	-	91	-	-
O=C(c1cccs1)N(Cc1ccccn1)Cc1ccco1	-	-	54	-	-
CCCCn1c(CNC(=O)Cc2ccccc2)nc2ccccc21	-	-	-	-	-
COc1ccc(-n2ncc3c(=O)n(CC(=O)N4CCCc5ccccc54)cnc32)cc1	-	-	-	-	-
CCc1ccc(-c2nc(CN3CCC(C(=O)NCc4ccccc4OC)CC3)c(C)o2)cc1	-	-	-	-	.
O=C(Nc1ccc(CN2CCCCC2)cc1)c1ccc(Br)o1	-	-	-	-	-
Cc1ccc(N(C(=O)c2ccc(Br)o2)C2C=CS(=O)(=O)C2)cc1 (configuration not stated)	-	-	-	-	-
CSc1nc(Oc2ccc(F)cc2F)cc(C(F)(F)F)n1	-	-	-	-	-
CC(=O)Nc1ccc(S(=O)(=O)N(C)S(=O)(=O)c2ccc(F)cc2)cc1	-	-	52	-	-
CC(=O)NC1=NC(=O)/C(=C/N2CCOCC2)S1	-	-	-	-	-
O=C(CSc1nnc(-c2cc3ccccc3cc2O)n1Cc1ccco1)N1CCc2ccccc2C1	-	81	57	-	-
CC1CCN(S(=O)(=O)c2ccc(NC(=O)Cc3cccs3)cc2)CC1	-	-	-	-	-
O=C(COc1ccccc1Br)c1ccc(O)cc1O	-	62	66	-	-
CNC(=O)c1ccc(OCc2ccccc2)c(OC)c1	-	-	-	-	-
SMILES	CYP2C9 activ	CYP2C9 inh	CYP2C19 inhib	CYP2C19 activ	PLAP activator
O=C(CSCc1ccccc1Cl)N1CCN(c2ccccn2)CC1	-	85.0	87.2	-	-
CC(=O)c1ccc(OCC(O)CN(C)Cc2cccs2)cc1 (configuration not stated)	-	-	-	-	-
O=C(O)C1C2C=CC(C2)C1C(=O)OCc1ccccc1 (configuration not stated)	-	-	-	-	-
O=C(CN1CCN(Cc2ccccc2)C1=O)NCc1ccc(Cl)cc1	-	-	-	-	-
CCOc1cc(CNCCSc2nnnn2C)cc(Br)c1OCc1ccccc1	-	81.4	93.6	-	2
Cc1ccc(OCCn2cc(C(=S)N3CCCC3)c3ccccc32)cc1C	-	63	67	-	-
CCN(CCNC(=O)CN1CCN(Cc2ccc(Cl)cc2)C1=O)c1ccccc1	-	52.2	56.9	-	-
CCOc1ccc(Cl)cc1CN1CCOCC1	-	-	-	-	-
COc1cccc(/C=N/NC(=O)CC(=O)NCCc2ccc(OC)c(OC)c2)c1	-	-	-	-	-
Cc1ccc(S(=O)(=O)Nc2c(C)nn(C)c2C)cc1	-	-	79	-	-
C/C(CC(=O)Nc1cc(Cl)ccc1Cl)=N\NC(=O)c1ccco1	-	-	-	-	-
COc1ccc(N2CCN(/C(=N\S(=O)(=O)c3ccccc3)Nc3nc(C)cc(C)n3)CC2)cc1	-	67	-	-	-
COc1cccc(CNc2ccc(N3CCCCC3)cc2)c1OC	2.5	-	80	-	-
COc1ccc(/C(N)=N/OC(=O)c2cccc([N+](=O)[O-])c2)cc1	-	-	-	-	-
CS(=O)(=O)N1CCN(C(=O)C(Sc2ccccc2)c2ccccc2)CC1 (configuration not stated)	-	-	71	-	-
CC1N/C(=C\C(=O)c2ccccc2)N(O)C1(C)C (configuration not stated)	-	-	-	-	-
Cc1cccc(C)c1NC(=O)Cn1cnc2c(=O)n(C)c(=O)n(C)c21	-	-	-	-	-
CCCOc1cccc(C(=O)N(Cc2cccs2)C2CCS(=O)(=O)C2)c1 (configuration not stated)	-	-	-	-	-
CC1=CC(=NOC(=O)c2cccc([N+](=O)[O-])c2)C=C(C)C1=O	-	-	-	-	-
COc1ccc(-c2noc(CSc3nnc(CCc4ccccc4)n3-c3ccccc3)n2)cc1OC	-	80	99	-	-
CCc1nccn1S(=O)(=O)c1cc(C)c(OC)cc1C	-	-	-	-	-
O=C(Cc1ccc(Br)cc1)c1ccc(O)cc1O	-	54	71	-	-
CCC(C(=O)Nc1ccccc1OC)n1c(C(=O)OC)cc2ccsc21 (configuration not stated)	-	96	98	-	-
CC(C)Nc1nc(Cl)nc(NNC(=O)C(C)Oc2ccccc2)n1 (configuration not stated)	-	-	-	-	2.2
CN(C)CCNC(=O)CN1C(=O)COc2ccc(C(C)(C)C)cc21	-	-	-	-	-
SMILES	CYP2C9 activ	CYP2C9 inh	CYP2C19 inhib	CYP2C19 activ	PLAP activator
O=C(c1ccc(NS(=O)(=O)c2ccccc2)cc1)N1CCCC1	-	92.8	76.4	-	-
Fc1ccc(C2CC(c3ccc(F)cc3)n3ncnc3N2)cc1 (configuration not stated)	-	69	97	-	-
CCn1ncc(C2=NOC(C(=O)N3CCC(C(N)=O)CC3)C2)c1C (configuration not stated)	-	-	-	-	-
CCOC(=O)CSC1=Nc2ccccc2C2=NC(CC(=O)NCc3ccccc3)C(=O)N12 (configuration not stated)	-	57	-	-	-
CCOC(=O)C1CCN(Cc2cnc(NC(=O)OC)s2)CC1	-	-	-	-	-
N#CC1=C(N)SC(N)=C(C#N)C1c1ccnc2ccccc12	-	70	-	-	-

Screens as filed in PubChem.
